Test results taken from PubChem BioAssay (EPA / NIEHS).
The source made the active and inactive calls. The calls were made as follows: active = hit-call score of the fitted dose curve at least 0.9, where 1 is the maximum; inactive = score below 0.9.

Read-out: Interleukin-1 alpha (IL1a), IL1A (gene 3552)
Experiment: BSK_LPS_IL1a: BioMAP Diversity Plus: LPS Assay for Interleukin-1 alpha (IL1a) Biomarker Activity (AID 2283080)
Details: primary human HUVEC with PBMC; actives raise or lower the signal
Protocol: BSK_LPS is a cell-based, multiplexed-readout assay that uses umbilical vein endothelium and peripheral blood mononuclear cells, a human vascular primary cell co-culture, with measurements taken at 24 hours after chemical dosing in a 96-well plate.BSK_LPS_IL1a is an assay component measured in the BSK_LPS assay. It measures IL-a antibody related to regulation of gene expression using ELISA technology.Data from the assay component BSK_LPS_IL1a was analyzed into 1 assay endpoint. This assay endpoint, BSK_LPS_IL1a, was analyzed with bidirectional fitting relative to DMSO as the negative control and baseline of activity. Using a type of binding reporter, gain or loss-of-signal activity can be used to understand changes in the signaling as they relate to the gene IL1A. Furthermore, this assay endpoint can be referred to as a primary readout, because this assay has produced multiple assay endpoints where this one serves a signaling function. To generalize the intended target to other relatable targets, this assay endpoint is annotated to the cytokine intended target family, where the subfamily is interleukins.
The levels of cell surface (or secreted, indicated by the prefix "s") biomarker endpoints were measured by ELISA. Overt cytotoxicity to cells in confluent adherent cultures (all systems other than the BT system) was assessed by measuring total protein levels using sulforhodamine B (SRB) staining in parallel cultures at the time of biomarker measurements, indicated as SRB endpoints. For proliferation assays for adherent cell types, individual cell types are cultured at sub-confluence and relative cell numbers quantified by SRB staining at time points optimized for each system (48 h: 3C and CASM3C systems; 72 h: BT and HDF3CGF systems; 96 h: SAg system). SRB was performed by staining cells with 0.1% SRB after fixation with 10% TCA and reading wells at 560 nm.Viability and proliferation of PBMC (T cells) was quantified by Alamar Blue reduction for the SAg and BT systems. For PBMC viability (referred to as PBMC Cytotoxicity within the assay endpoint names), cells were plated (75,000/well in a 96-well plate) and then chemical samples added for 1 h before addition of activators, SEB and TSST-1 (20 ng/mL final concentration each). Cells were incubated for 90 h. Then, Alamar Blue (20 uL/well) (Invitrogen, Cat DAL1100) was added for 6 h, and the plates were read with a fluorescence microplate reader at 546/580 nm (excitation/emission). For PBMC proliferation, cells were plated and activated as above but incubated for only 16 h prior to addition of Alamar Blue. Plates were read after 6 h.

| SMILES | outcome | AC50 |
| --- | --- | --- |
| COC(=O)NS(=O)(=O)c1ccc(N)cc1 | inactive |  |
| C=CCOC(=O)C(C)(C)OC(=O)c1cc(-n2c(=O)cc(C(F)(F)F)n(C)c2=O)ccc1Cl | inactive |  |
| CC(C)C1(C)N=C(c2ncccc2C(=O)O)NC1=O (stereo not given) | inactive |  |
| COc1ccc(-c2ccccc2)cc1NNC(=O)OC(C)C | inactive |  |
| O=c1n(Cl)c(=O)n(Cl)c(=O)n1Cl | inactive |  |
| CC(C)Oc1cccc(NC(=O)c2ccccc2C(F)(F)F)c1 | inactive |  |
| CC(C)=CC1C(C(=O)OCc2coc(Cc3ccccc3)c2)C1(C)C (stereo not given) | inactive |  |
| CSC(=O)c1c(C(F)F)nc(C(F)(F)F)c(C(=O)SC)c1CC(C)C |  | 15.1 µM (active) |
| Cc1cnc(C2=NC(C)(C(C)C)C(=O)N2)c(C(=O)O)c1 (stereo not given) | inactive |  |
| CNC(=O)Oc1cccc2ccccc12 | inactive |  |
| CCCCC(C#N)(Cn1cncn1)c1ccc(Cl)cc1 (stereo not given) | inactive |  |
| CC(C)Nc1nc(Cl)nc(NC(C)C)n1 | inactive |  |
| CCNC(=O)NC(=O)C(C#N)=NOC | inactive |  |
| Cc1ccc(N=CN(C)C=Nc2ccc(C)cc2C)c(C)c1 |  | 30.2 µM (active) |
| CO/N=C(/C1=NOCCO1)c1ccccc1Oc1ncnc(Oc2ccccc2Cl)c1F | inactive |  |
| OC(c1ccc(Cl)cc1)(c1ccc(Cl)cc1)C(Cl)(Cl)Cl |  | 27.4 µM (active) |
| Cc1c(COC(=O)[C@@H]2[C@H](/C=C(\Cl)C(F)(F)F)C2(C)C)cccc1-c1ccccc1 | inactive |  |
| CN/C(=N\[N+](=O)[O-])NCc1cnc(Cl)s1 | inactive |  |
| CC1(C)CON(Cc2ccccc2Cl)C1=O | inactive |  |
| CC(C)NC(=O)N1CC(=O)N(c2cc(Cl)cc(Cl)c2)C1=O | inactive |  |

| SMILES | outcome | AC50 |
| --- | --- | --- |
| N#Cc1c(Cl)cccc1Cl | inactive |  |
| Nc1c(Cl)c(Cl)nc(C(=O)O)c1Cl | inactive |  |
| O=C(Nc1ccccc1-c1ccc(Cl)cc1)c1cccnc1Cl | inactive |  |
| COC(=O)c1c(C(F)F)nc(C(F)(F)F)c(C2=NCCS2)c1CC(C)C | inactive |  |
| CCOP(=O)(OCC)Oc1nc(Cl)c(Cl)cc1Cl | inactive |  |
| CS(=O)(=O)c1cc(C(F)(F)F)ccc1C(=O)c1cnoc1C1CC1 | inactive |  |
| O=C(O)c1c(Cl)ccc2cc(Cl)cnc12 | inactive |  |
| CCC(C)n1c(=O)[nH]c(C)c(Br)c1=O (stereo not given) | inactive |  |
| Nc1c(Cl)c(F)nc(OCC(=O)O)c1Cl | inactive |  |
| COc1cc(Cl)c(OC)cc1Cl | inactive |  |
| CC(C)N1C(=O)N(c2ccccc2)CSC1=NC(C)(C)C |  | 30.6 µM (active) |
| CC(C)N1C(=O)c2ccccc2NS1(=O)=O | inactive |  |
| CCSC(=O)N1CCCCCC1 | inactive |  |
| Clc1cccc(C(Cl)(Cl)Cl)n1 | inactive |  |
| CC1(C)C(C=C(Cl)Cl)C1C(=O)OC(C#N)c1cccc(Oc2ccccc2)c1 (stereo not given) | inactive |  |
| CCN(CC)C(=O)C(C)Oc1cccc2ccccc12 (stereo not given) | inactive |  |
| COCc1cnc(C2=NC(C)(C(C)C)C(=O)N2)c(C(=O)O)c1 (stereo not given) | inactive |  |
| COP(=O)(OC)O/C(C)=C/C(=O)N(C)C | inactive |  |
| CCOC(=O)C(C)OC(=O)c1cc(Oc2ccc(C(F)(F)F)cc2Cl)ccc1[N+](=O)[O-] (stereo not given) | inactive |  |
| CS(=O)(=O)c1ccc(C(=O)C2C(=O)CCCC2=O)c([N+](=O)[O-])c1 | inactive |  |
